PubChem BioAssay (NCATS)
Inconclusive results are not listed. Entries that show only a call come without a potency. The source made the active and inactive calls. Calls come from the whole dose curve; as a rule, active = well fitted inhibition curve with a large enough effect; inconclusive = small, poorly fitted or top-dose-only effect; inactive = flat fitted curve, though single readings scatter.

System: astro (control astrocytes)
Assay: Drug repurposing screens with cells derived from glioblastoma tumor samples (AID 1345199); note: nearly all actives have a fitted effect of over 40% in size
Conditions: viability, ATP luminescence, 48 h; series mostly up to 45.9 µM
Protocol: CD133+ cells were isolated from GBM patient biopsies and cultured as neurospheres. Neurospheres from four patients were used to screen the NCATS pharmaceutical collection (NPC) library of approved drugs and bioactive compounds. […] The neurospheres were incubated with drugs for 48 hours in 1536-well format, then assayed with an ATP content cell viability assay. […] These hits were cherry picked to confirm activity in the four original GBM lines screened plus three other slower growing GMB lines (unable to yield enough cells for a full primary screen). Variable activities of the confirmed primary hits in the different GBM patient lines were observed. The patient line 206 responded to the greatest number of compounds and line 923 responded to the least amount of active compounds.
Potency is the fitted concentration of half-maximal effect.

| Compound | Potency |
| --- | --- |
| C[C@@H](O)[C@H]1C(=O)N2C(C(=O)O)=C(S[C@@H]3CN[C@H](CNS(N)(=O)=O)C3)[C@H](C)[C@H]12 | inactive |
| CC(C)(C)CC(C)(C)c1ccc(O)c(-n2nc3ccccc3n2)c1 | inactive |
| COc1cc(C(=O)N2CCCCCCC2)cc(OC)c1OC | inactive |
| CCCCCCCCNC(C)C(O)c1ccc(SC(C)C)cc1 (stereo not given) | 22.4 µM (active) |
| CCN1CCN(C(=O)N[C@@H](C(=O)N[C@@H]2C(=O)N3C(C(=O)O)=C(CSc4nnnn4C)CS[C@H]23)c2ccc(O)cc2)C(=O)C1=O | inactive |
| CCC(Cc1c(I)cc(I)c(N)c1I)C(=O)O (stereo not given) | inactive |
| CC(=O)Nc1ncc([N+](=O)[O-])s1 | inactive |
| C=C[C@H]1CN2CC[C@H]1C[C@H]2[C@H](O)c1ccnc2ccc(OC)cc12 | inactive |
| O=C(Nc1cccc(C2=NCCN2)c1)Nc1cccc(C2=NCCN2)c1 | inactive |
| CCC(CC)(CC(=O)Nc1cccc(/C=C/c2nc(C3CCC3)cs2)c1)C(=O)O | 15.8 µM (active) |
| CC(C)Nc1cccnc1N1CCN(C(=O)c2cc3cc(NS(C)(=O)=O)ccc3[nH]2)CC1 | inactive |
| CCN[C@@H]1C[C@H](N)[C@@H](OC2OC(CN)=CCC2N)[C@H](O)[C@H]1O[C@H]1OC[C@](C)(O)[C@H](NC)[C@H]1O (stereo not given in full) | inactive |
| CCc1cc(Cl)c(OC)c(C(=O)NC[C@@H]2CCCN2CC)c1O | inactive |
| OCc1ccccn1 | inactive |
| COc1cc(C)nc(-n2nc(C)cc2OC)n1 | inactive |
| CCCCOC(=O)CC(CC(=O)OCCCC)(OC(C)=O)C(=O)OCCCC | inactive |
| Cc1c[nH]c2ccccc12 | inactive |
| CCc1ccc(C(=O)C(C)CN2CCCCC2)cc1 (stereo not given) | inactive |
| CCCCCCCCCCCCOCCOCCOCCOCCOCCOCCOCCOCCOCCO | 3.16 µM (active) |
| CC(C)(C)NCC(O)COc1cccc2c1C[C@H](O)[C@H](O)C2 (stereo not given in full) | inactive |

| Compound | Potency |
| --- | --- |
| CCOC(=O)c1ccc(N)cc1 | inactive |
| NC(=O)C1(N2CCCCC2)CCN(CCCC(=O)c2ccc(F)cc2)CC1 | inactive |
| CC(C)=CCOc1ccc(/C=C/C(=O)c2ccc(OCC=C(C)C)cc2OCC(=O)O)cc1 | 31.6 µM (active) |
| CCOc1cc(OCC)c(C(=O)CCC(=O)O)cc1OCC | inactive |
| CCCCN=C(N)N=C(N)N | inactive |
| FC(F)(F)C(F)(F)C(F)(F)C(F)(F)C(F)(F)C(F)(F)C(F)(F)C(F)(F)Br | inactive |
| CCCCC(CC)CN1CN(CC(CC)CCCC)CC(C)(N)C1 (stereo not given) | inactive |
| C[N+]12CCC(CC1)C(OC(=O)C(O)(c1ccccc1)c1ccccc1)C2 (stereo not given) | inactive |
| O=C(O)CCNC(=O)c1ccccc1 | inactive |
| CCCCc1cc2ccccc2c(OCCN(C)C)n1 | inactive |
| CN1CCN(c2c(F)cc3c(=O)c(C(=O)O)cn4c3c2SCC4)CC1 | inactive |
| O=C1C(=O)c2ccccc2C(O)=C1C1CCC(c2ccc(Cl)cc2)CC1 (stereo not given) | 12.6 µM (active) |
| CCN(CC)CCOc1ccccc1C(=O)CCc1ccccc1 | inactive |
| COc1ccc(CCN(C)CCCN2CCc3cc(OC)c(OC)cc3CC2=O)cc1OC | inactive |
| CC1=C(C(=O)O)N2C(=O)[C@@H](NC(=O)[C@H](N)c3ccccc3)[C@H]2SC1 | inactive |
| C/C=C/c1ccc(O)c(OC)c1 | inactive |
| COc1cc(N)c(Cl)cc1C(=O)NC1CCN(Cc2ccccc2)CC1 | inactive |
| Oc1c(Cl)cc(Cl)c(Cl)c1Cc1c(O)c(Cl)cc(Cl)c1Cl | 4.47 µM (active) |
| N=C(N)N1CCc2ccccc2C1 | inactive |
| CCOC(=O)[C@H](CCc1ccccc1)N[C@@H](C)C(=O)N1[C@H](C(=O)O)C[C@@H]2CCC[C@@H]21 | inactive |
